Data: PubChem BioAssay (Tox21)
Inconclusive results are not listed. Entries that show only a call come without a potency. Unmarked numbers belong to inactive results. Active and inactive are the calls of the source. Calls come from the whole dose curve; as a rule, active = well fitted curve in the direction sought with a large enough effect in the repeat runs; inconclusive = weak or mixed curves; inactive = no such curve, though single readings can be large; an effect the other way counts as inactive or inconclusive.

Tests used:
[1] = qHTS RealTime-Glo MT Cell Viability Assay in HEK293 cells - 16 hour (AID 1224872); note: top concentration of the series differs between compounds; nearly all actives have a fitted effect of over 50% in size
In short: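 HEK293 cells seeded with NanoLuc/prosubstrate reagent, rested 5 h at 37 C, then dosed and kept at 37 C up to 40 h. Nonlytic real-time luminescence from viable cells read at 0, 8, 16, 24, 32 and 40 h.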

[2] = qHTS RealTime-Glo MT Cell Viability Assay in HepG2 cells - 8 hour (AID 1224873); note: nearly all actives have a fitted effect of over 55% in size
In short: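 HepG2 cells (600/well) mixed with RealTime-Glo MT reagent, settled 5 h at 37 C/5% CO2 before compound addition. Nonlytic NanoLuc luminescence from viable-cell prosubstrate reduction read repeatedly during 40 h treatment at 37 C.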

[3] = qHTS RealTime-Glo MT Cell Viability Assay in HEK293 cells - 40 hour (AID 1224874); conditions: RealTime-Glo luminescence; max response: hits give low values; note: nearly all actives have a fitted effect of over 50% in size; note: potency is the fitted concentration of half-maximal effect
In short: (§1)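 Luminescence readout at each listed time point; HEK293, 600 cells/well, RealTime-Glo MT reagent added with cells; compounds pinned (23 nL in DMSO) after 5 h at 37 C; continuous culture at 37 C.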

[4] = qHTS RealTime-Glo MT Cell Viability Assay in HepG2 cells - 32 hour (AID 1224877); note: nearly all actives have a fitted effect of over 55% in size; note: potency is the fitted concentration of half-maximal effect
In short: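 HepG2 cells (600/well) were dispensed with RealTime-Glo reagents, incubated 5 h at 37 °C, then treated with compounds in DMSO for up to 40 h. Nonlytic NanoLuc luminescence reflecting viable cells was read at each stated time point.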

[5] = qHTS RealTime-Glo MT Cell Viability Assay in HEK293 cells - 0 hour (AID 1224880); note: nearly all actives have a fitted effect of over 45% in size; note: potency is the fitted concentration of half-maximal effect
In short: as §1

[6] = A CellTox Green Cytotoxicity Assay to monitor cytotoxicity in HEK293 cells - 24 hour (AID 1224875); note: series mostly up to about 77 µM; nearly all actives have a fitted effect of over 45% in size
In short: (§2)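 Read-out: fluorescence of a cell-impermeant cyanine dye staining DNA of dead cells, proportional to cytotoxicity. HEK293, 600 cells/well with reagent, compound (23 nL DMSO) added after 5 h; reads at 0, 8, 16, 24, 32, 40 h.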

[7] = A CellTox Green Cytotoxicity Assay to monitor cytotoxicity in HepG2 cells - 16 hour (AID 1224876); note: nearly all actives have a fitted effect of over 45% in size
In short: (§3)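 HepG2, 600 cells/well premixed w/ CellTox Green; 5 h settle, 37 C/5% CO2; pintool cpd add (DMSO); 37 C, 40 h; fluorescence read at 0, 8, 16, 24, 32, 40 h.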

[8] = A CellTox Green Cytotoxicity Assay to monitor cytotoxicity in HepG2 cells - 24 hour (AID 1224878); note: nearly all actives have a fitted effect of over 45% in size
In short: as §3

[9] = A CellTox Green Cytotoxicity Assay to monitor cytotoxicity in HepG2 cells - 40 hour (AID 1224879); note: nearly all actives have a fitted effect of over 40% in size; note: potency is the fitted concentration of half-maximal effect
In short: as §3

[10] = A CellTox Green Cytotoxicity Assay to monitor cytotoxicity in HEK293 cells - 32 hour (AID 1224881); note: nearly all actives have a fitted effect of over 40% in size
In short: as §2

Compound | Potency [1] | outcome [2] | max response [3] [%] | Potency [4] | Potency [5] | outcome [6] | outcome [7] | outcome [8] | Potency [9] | outcome [10] | Potency [3]
C=CCOCC(O)CO (centres undefined) | inactive | inactive | 16.5 | inactive | inactive |  |  |  |  |  | 
CCCc1nn(C)c2c(=O)[nH]c(-c3cc(S(=O)(=O)N4CCN(C)CC4)ccc3OCC)nc12 |  | inactive |  | inactive | inactive | inactive | inactive | inactive | inactive | inactive | 
[K+] | inactive | inactive | 21.2 | 49 µM (active) |  |  | inactive |  | inactive | inactive | 
CNCCO | inactive | inactive |  |  | inactive | inactive | inactive | inactive | inactive |  | 
C=COCC1CCC(COC=C)CC1 (centres undefined) |  | inactive | -3.6 | inactive |  | inactive |  |  |  | inactive | 
CCOc1c(N2CCOCC2)cnn(C)c1=O | inactive | inactive | 3.38 |  | inactive |  | inactive | inactive | inactive | inactive | 
C=CCCC(=O)O | inactive | inactive | 7.36 |  | inactive |  | inactive |  | inactive | inactive | 
O=C(c1ccccc1O)c1ccccc1O |  | inactive |  | inactive | inactive |  | inactive | inactive | inactive |  | 
COc1ccnc(CS(=O)c2nc3cc(OC(F)F)ccc3[nH]2)c1OC (centres undefined) | inactive | inactive |  | inactive | inactive | inactive | inactive | inactive | inactive | inactive | 
CC1=C(C/C=C(\C)CCC[C@H](C)CCC[C@H](C)CCCC(C)C)C(=O)c2ccccc2C1=O |  | inactive |  | inactive | inactive | inactive | inactive | inactive | inactive |  | 
Cc1nc(C2CCCCC2)c(-c2ccc(S(N)(=O)=O)c(F)c2)o1 |  |  |  | inactive | inactive |  | inactive |  | inactive | inactive | 
CCN[C@H]1C[C@H](C)S(=O)(=O)c2sc(S(N)(=O)=O)cc21 | inactive | inactive | -0.522 |  | inactive |  | inactive |  | inactive |  | 
CNC(=O)Nc1ccc(Cl)c(Cl)c1 | inactive | inactive | -26.8 | inactive | inactive |  | inactive |  | inactive |  | 
C=C(C)C(=O)OCCOCCOCCOCCOC(=O)C(=C)C | inactive | inactive |  | inactive | inactive | inactive | inactive | inactive | inactive | inactive | 
CC(C)=CCC/C(C)=C/C#N | inactive | inactive | 2.39 | inactive | inactive |  | inactive |  | inactive | inactive | 
CC(=O)O[C@@]12CO[C@@H]1C[C@H](O)[C@@]1(C)C(=O)[C@H](O)C3=C(C)[C@@H](OC(=O)[C@H](O)[C@@H](NC(=O)OC(C)(C)C)c4ccccc4)C[C@@](O)([C@@H](OC(=O)c4ccccc4)[C@H]21)C3(C)C |  | inactive |  | inactive | inactive | inactive | inactive |  | 6 nM (active) |  | 0.0338 µM (active)
CCCC(=O)O[C@]1(C(=O)CC)CC[C@H]2[C@@H]3CCC4=CC(=O)CC[C@]4(C)[C@H]3[C@@H](O)C[C@@]21C | inactive | inactive |  | inactive | 12 µM (active) | inactive | inactive | inactive | inactive |  | 
O=C(O)c1cc(C(=O)O)cc(C(=O)O)c1 | inactive | inactive | 16.8 | inactive | inactive |  | inactive |  |  | inactive | 
CCCCCC(C)N (centres undefined) | inactive | inactive | 1.04 | inactive | inactive |  | inactive |  | inactive | inactive | 
CC(C)(C)OC(=O)c1cccc(N)c1 | inactive | inactive | -10 | inactive | inactive |  | inactive |  | inactive | inactive | 
Nc1ccn([C@@H]2O[C@H](CO)[C@@H](O)C2(F)F)c(=O)n1 |  | inactive |  |  | inactive | inactive | inactive | inactive | inactive | inactive | 0.756 µM (active)
CCOc1ccc2nc(S(N)(=O)=O)sc2c1 | inactive | inactive | 6.72 | inactive | inactive |  | inactive | inactive |  | inactive | 
C[N+]1(C)[C@@H]2CC(OC(=O)[C@H](CO)c3ccccc3)C[C@H]1[C@@H]1O[C@@H]12 (some centres undefined) |  |  |  |  |  |  | inactive | inactive |  |  | 
COC(=O)C1=C(C)NC(C)=C(C(=O)OC(C)C)C1c1cccc2nonc12 (centres undefined) |  |  |  |  | 1.69 µM (active) | inactive | inactive | inactive | inactive |  | 16.9 µM (active)
COc1cc2c(cc1OC)-c1cc3ccc(OC)c(OC)c3c[n+]1CC2 |  | inactive |  | inactive | inactive |  | inactive |  |  | inactive | 44.1 µM (active)
CN1CC(=O)N/C1=N/C(=O)Nc1cccc(Cl)c1 | inactive | inactive | -14.4 |  | inactive |  | inactive | inactive | inactive | inactive | 
O=C(O)c1cn(C2CC2)c2cc(N3CCNCC3)c(F)cc2c1=O | inactive | inactive |  | inactive | inactive |  | inactive | inactive | inactive |  | 
COC(=O)Nc1ccc(Cl)c(Cl)c1 |  | inactive | -27.2 | inactive | inactive | inactive | inactive | inactive | inactive | inactive | 
N[C@H](C(=O)O)[C@@H](O)c1ccc(O)c(O)c1 | inactive | inactive | 0.604 | inactive | inactive |  | inactive | inactive |  | inactive | 
